This passage reports max response and Potency results from PubChem BioAssay (NCATS).

Several values for one entry are separate records, joined by “and”; a condition that tells them apart may be missing. Equal values may be shown once. Results filed as inconclusive are left out. Activity calls are given as the source filed them. Calls come from the whole dose curve; as a rule, active = well fitted curve in the direction sought with a large enough effect; inconclusive = small, poorly fitted or top-dose-only effect, or another doubt; inactive = no such curve, though single readings can be large or run the other way.
% is set by controls: 0 for no effect and ±100 for the full control effect; potency is the fitted concentration of half-maximal effect.

This assay can be described thus: qHTS Assay for Identifying Gametocytocidal Compounds (AID 743244).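 For max response: actives lower the fluorescent signal which means gametocytes are killed.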 Conditions: P. falciparum 3D7 stage III-V gametocytes, alamarBlue, 72 h; max response: active compounds read low. The essentials: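 Late gametocytes (III–V), P. falciparum 3D7; 72 h drug, then 24 h alamarBlue; resazurin reduction read by fluorescence.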
Consider `C#CCOC(=O)C1=CCCN(C)C1`, for which the max response is 10.6% (inactive).
With `C[N+]1(C)C2CCC1CC(OC(=O)C(CO)c1ccccc1)C2` (stereo not drawn), the max response is 23.1% (inactive) and 28.3% (inactive).
`S=C(NC1CCCCC1)N1CCC(c2cnc[nH]2)CC1`: the max response is 16.5% (inactive).
Take `O=C(O)CC[N+](=O)[O-]`: the max response is 13% (inactive).
Consider `Clc1cnc(Oc2ccc(Oc3ncc(Cl)cc3Cl)cc2)c(Cl)c1`, for which the max response was 17.9% (inactive).
`CC(C)Oc1cccnc1N(C)C1CCN(Cc2ccccc2)CC1`: the max response was -6.11% (inactive).
Take `NCCc1c[nH]c2ccc(O)cc12`: the max response was 9.61% (inactive).
For `O=C1CCCN1CC#CCN1CCCC1`, the max response is 30.9% (inactive).
As for `Clc1ccc(C(c2ccc(Cl)cc2)n2cc[n+](CC(OCc3ccc(Cl)cc3Cl)c3ccc(Cl)cc3Cl)c2)cc1` (stereo not drawn), the Potency was 1 µM (active).
Consider `NC(CCP(=O)(O)O)C(=O)O` (stereo not drawn), for which the max response was 12.6% (inactive).
Turning to `NCCc1c[nH]c2ccccc12`, the max response is 11% (inactive).
Consider `NC1CCc2cc(O)c(O)cc2C1` (stereo not drawn), for which the max response is 20.3% (inactive).
`NC(CP(=O)(O)O)C(=O)O` (stereo not drawn): the max response was 4% (inactive).
For `CCCCCCCCCCCCCCCC[N+](C)(C)C`, the Potency is 10 µM (active).
Take `c1ccc(C2(c3ccccc3)CC2C2=NCCN2)cc1` (stereo not drawn): the max response was -4.94% (inactive) and 21.7% (inactive).
For `C[C@]12N[C@H](Cc3ccccc31)c1ccccc12`, the max response is -6.68% (inactive) and -2.83% (inactive) and -7.09% (inactive).
For `COc1cc(C(O)CN)ccc1O` (stereo not drawn), the max response is 2.34% (inactive).
The same measure, in the same setting: next, `O=C(O)[C@@H]1CCN1`: 23.1% (inactive).
For the compound `CC(=O)NCCc1c[nH]c2ccccc12`, the max response was 17.3% (inactive).
Regarding `NC(=NCCC[C@H](N)C(=O)O)N[N+](=O)[O-]`, the max response is 11.8% (inactive).
Turning to `CC(=O)[C@H]1CCC2C3CC[C@H]4C[C@H](O)CC[C@]4(C)C3CC[C@@]21C` (stereo partly drawn), the max response was 27.5% (inactive).
Turning to `CC(C)NC(C)Cc1ccc(I)cc1` (stereo not drawn), the max response was 8.77% (inactive).
On to `NCc1cc(=O)[nH]o1`, for which the max response was 24.8% (inactive).
Take `CCCN(CCC)[C@@H]1CCc2ccc(O)cc2C1`: the max response was 10.7% (inactive).
Consider `NC(N)=NOCCC(N)C(=O)O` (stereo not drawn), for which the max response is 10.4% (inactive).
Regarding `C[C@@H](N)Cc1cnc[nH]1`, the max response was 1.66% (inactive).
On to `NC(=O)CN1CC(O)CC1=O` (stereo not drawn), for which the max response was -2.78% (inactive) and 8.87% (inactive).
For `O=C(O)Cc1cnc[nH]1`, the max response was 3.18% (inactive).
On to `Cc1nccc2c1[nH]c1ccccc12`, for which the max response is 22.2% (inactive).
Turning to `O=C(Cc1ccc(Cl)c(Cl)c1)N1CCCCC1CN1CCCC1` (stereo not drawn), the max response is 17.1% (inactive).
Turning to `CCCCc1ccc(C(=O)O)nc1`, the max response was 4.22% (inactive) and 15% (inactive).
In the case of `CCCN(CCC)C1CCc2ccc(O)cc2C1` (stereo not drawn), the max response is 6.52% (inactive).
The same measure, in the same setting: the figure for `CC[N+]1(CCOC(=O)C(O)(c2ccccc2)c2ccccc2)CCCCC1` is 2.2% (inactive); for `CCCCCCCCc1ccc(O)cc1` it is -6.88% (inactive); for `CCCN1CCO[C@@H]2c3cc(O)ccc3OC[C@H]21` it is -5.59% (inactive) and 5.71% (inactive).
In the case of `Cn1cnc(CCN)c1`, the max response is 33.2% (inactive).
For the compound `CS(=N)(=O)CC[C@H](N)C(=O)O` (stereo partly drawn), the max response was -10.6% (inactive).
Regarding `C[C@]12CCC3C(CC[C@H]4C[C@H](O)CC[C@]34C)C1CC[C@@H]2C(=O)CO` (stereo partly drawn), the max response was 12.3% (inactive).
